Assay outcomes (PubChem)
KB-3-1 cytotox – KB-3-1 parental cell cytotoxicity; Potency, µM (titrated, usually from 46.1 µM), usual class: cytotoxic; KB-3-1 viability, CellTiter-Glo ATP luminescence, 72 h; AID 1347075; 1.4% of 400,000 active; also: nearly all actives have a fitted effect of over 60% in size
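KB-3-1 parental drug-naive adenocarcinoma cells in DMEM/10% FBS, incubated 72 h at 37 C with pin-transferred compounds across a concentration series. Viability by CellTiter-Glo luminescence; concentration-response curves fitted after normalization.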
HT1080 IDH1KD tx – HT-1080 IDH1 knockdown cell toxicity (counter line) | Potency, µM (series often up to 46.1 µM), for inactives: at the highest dose activity, negative = toxicity, actives largely listed as cytotoxic | HT-1080 IDH1 knockdown viability, ATP luminescence, 48 h | AID 686971 | 2% of 360,000 active;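 also: 0% = DMSO wells and -100% = cell-free medium wells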
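Luminescent ATP read-out (CellTiter-Glo, 10 min at room temperature) after 48 h compound exposure at 37 °C gave viability of IDH1-knockdown HT-1080 cells. Activity was normalised to DMSO and cell-free wells, then fitted as concentration-response curves.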
DT40 TDP1 no CPT – qHTS for Inhibitors of human tyrosyl-DNA phosphodiesterase 1 (TDP1): qHTS in cells in absence of CPT | DT40 Tdp1-/- hTDP1 cells, no CPT, ATP luminescence, 48 h | Potency, µM (series often up to 46.2 µM), for inactives: at the top dose activity change, negative = growth inhibition, hits mostly inhibitors | 15% of 420,000 active; also: nearly all actives have a fitted effect of over 55% in size
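Growth of hTDP1-complemented DT40 Tdp1-knockout cells is measured by ATP luminescence after at least 48 hr compound exposure at 37 °C, with DMSO substituting for the 20 nM CPT used in the parallel screen.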
TDP1 cell CPT – growth inhibition of DT40 Tdp1-/-;hTDP1 cells with camptothecin (screen for TDP1 inhibitors). 12% of 420,000 active. AID 686979. Potency, µM (doses to about 46.2 µM), for inactives: at the top dose activity change, negative = growth inhibition, usual class: inhibitors. chicken DT40 Tdp1-/-;hTDP1 cells + 20 nM CPT, ATP luminescence, 48 h; also: nearly all actives have a fitted effect of over 55% in size
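Chicken DT40 Tdp1-/- cells complemented with human TDP1, 400 cells/well, exposed to compounds plus 20 nM camptothecin for at least 48 h at 37 C; viability read as ATP content by CellTiter-Glo luminescence.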
HT1080-NT tox – kills 2HG-producing HT-1080-NT fibrosarcoma cells | AID 686970 | 1.6% of 360,000 active | HT-1080-NT fibrosarcoma viability, CellTiter-Glo ATP luminescence, 48 h | Potency, µM (series often up to 46.1 µM), for inactives: top-dose activity, negative = less viability, hits mostly cytotoxic;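 also: NT is the 2HG producing partner of a matched IDH1 knockdown line; 0% = DMSO-treated cells and -100% = media-only wells without cells; nearly all actives have a fitted effect of over 55% in size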
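Viability of the 2HG-overproducing fibrosarcoma line after 48 hours of compound exposure at 37 degrees C was determined by luminescence with CellTiter-Glo, and concentration-effect curves were then fitted and categorized.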
KB-V1 MDR tox – KB-V1 MDR subline cytotoxicity; AID 1347076; KB-V1 MDR cells viability, CellTiter-Glo, 72 h; 3.4% of 400,000 active; Potency, µM (doses to about 46.1 µM), usual class: cytotoxic; also: nearly all actives have a fitted effect of over 60% in size
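In this primary screen, KB-V1 cells overexpressing P-gp are incubated with library compounds (lowest to highest concentration) for 72 h at 37 degrees C before a luminescent ATP viability read.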
An asterisk follows results filed as active; i = inactive; ? = inconclusive; . = no result given; [ ] = dose if it differs, or a comment. In the library only some 19% were active in any assay of this set; here they are far more common. Calls follow the shape of the dose curve; as a rule, active = well fitted curve in the direction sought with a large enough effect; inconclusive = small, poorly fitted or top-dose-only effect, or another doubt; inactive = no such curve, though single readings can be large; an effect the other way counts as inactive or inconclusive. Unless noted, % is scaled to controls: 0 for no effect and ±100 for the full control effect; potency is read from the fitted curve at half-maximal effect.

SMILES	KB-3-1 cytotox	HT1080 IDH1KD tx	DT40 TDP1 no CPT	TDP1 cell CPT	HT1080-NT tox	KB-V1 MDR tox
C=CC[C@@H](CC(=O)N(CCO)Cc1ccccc1)C(=O)N[C@H](COC(=O)[C@@H](CC=C)CC(=O)OC(C)(C)C)Cc1c[nH]c2ccccc12	i	-25%	23µM*	18µM*	-26%	i
CC(=O)Nc1ccccc1-c1nc2ccccc2n(CC(=O)c2ccc(Br)cc2)c1=O	i	.	?	?	.	i
Cc1cc2ccccn2c1C(=O)c1ccccc1F	?	?	?	?	15µM*	?
O=C(N/N=C/C1CC=CCC1)c1cc2ccccc2cc1O (stereo unspecified)	i	18µM*	-16%	10%	?	i
COc1cc(CN2CCC(C(=O)NC(c3ccc(F)cc3)c3ccc4ccccc4n3)CC2)cc(OC)c1 (stereo unspecified)	5.2µM*	3.3µM*	2.9µM*	3.7µM*	2.3µM*	?
COc1ccc(NC(=O)c2c(NCc3cccs3)sc3c2CCCC3)c(OC)c1	i	.	16µM*	16µM*	.	i
O=C(Sc1ccc(Cl)cc1)c1cccc(Cn2cc(C(F)(F)F)ccc2=O)c1	i	-18%	16µM*	18µM*	-12%	i
Cc1cc(-n2c(SCC(=O)Nc3ccc(F)c(F)c3)nc3n[nH]c(C)c3c2=N)ccc1Cl	i	0%	1.5µM*	2.6µM*	?	i
CSc1ncc(C(=O)Nc2ccc(C)c(Cl)c2)c(-c2ccccc2)n1	i	.	?	23µM*	.	i
COc1ccc(C(C)NC(=O)c2ccncc2)cc1OC (stereo unspecified)	i	3%	7%	2%	2%	?
COc1ccc(CN2CCCC(C(=O)N3CCc4ccccc4C3)C2)cc1OC (stereo unspecified)	i	-1%	-16%	?	0%	i
CCN1C(=O)CSc2ccc(C(=O)NC3CCCCC3)cc21	i	-21%	20µM*	35µM*	3%	i
CC(C)(C(=O)N1CCC1(C)C(=O)NS(=O)(=O)c1ccc(C#N)cc1)c1ccccc1 (stereo unspecified)	i	-18%	-17%	-17%	-10%	i
COc1ccccc1-c1noc2c1C(=O)N(Cc1cn(-c3ccc(Cl)cc3)nn1)CC2	?	-26%	23µM*	?	-22%	i
COc1cc(C(c2sc3nc(C)nn3c2O)N2CCC3(CC2)OCCO3)cc(OC)c1OC (stereo unspecified)	?	1%	16µM*	16µM*	1%	?
COc1ccc(N2CCN(C(=O)c3nc(SC)ncc3Cl)CC2)cc1	i	.	?	-24%	.	i
COc1cc2c(-c3ccccc3)c(C)oc2cc1/C=N/NC(N)=S	i	-13%	?	?	-15%	i
CCNC1CCC(Nc2ccnc3cc(Cl)ccc23)CC1 (stereo unspecified)	?	?	9.2µM*	18µM*	-1%	?
Nc1ccccc1C(=O)NCc1ccc(Cl)cc1	i	10%	-9%	9%	9%	i
COC(=O)C1CCN(C(=O)c2ccc3nc(-c4cccc(OC)c4)oc3c2)CC1	i	11%	-28%	-25%	10%	i
O=C(CN1C(=O)c2ccccc2Sc2ncccc21)Nc1cccc(C(F)(F)F)c1	i	.	?	18µM*	.	i
Oc1c(C(Nc2ccccn2)c2ccccc2F)ccc2cccnc12 (stereo unspecified)	.	.	16µM*	?	.	.
CCOC(=O)c1c(NC(=O)/C=C/c2ccc(C)cc2)sc(C(C)=O)c1C	i	.	-6%	-3%	.	?
COc1cc(/C=C/C(=O)OCC(=O)N2CCN(C(=O)c3ccco3)CC2)ccc1O	i	0%	-15%	-3%	7%	i
CCOc1cc(/C=N/NC(N)=O)ccc1OCC(=O)Nc1ccc(C)c(C)c1	i	-4%	23µM*	21µM*	-2%	i
SMILES	KB-3-1 cytotox	HT1080 IDH1KD tx	DT40 TDP1 no CPT	TDP1 cell CPT	HT1080-NT tox	KB-V1 MDR tox
COc1ccc(NC(=O)c2cccc3ccccc23)cc1OC	i	14%	-8%	-13%	0%	i
CC1CN(CCCCOc2cccc(Oc3ccccc3)c2)CC(C)O1 (stereo unspecified)	i	-23%	?	?	-4%	?
COCc1ccccc1C1=CC(=O)C[C@H](c2ccc(F)cc2)C1	i	-4%	-26%	-7%	-4%	?
Cc1cccc(C)c1OCC(=O)OC/C(O)=C(\C#N)c1nc2ccccc2[nH]1	i	0%	21µM*	?	-1%	i
OC(c1cccc(Cl)c1)c1nc(-c2ccc(Cl)cc2)cs1 (stereo unspecified)	i	?	?	?	-5%	i
NC(=O)CCCn1c(C(=O)c2ccc(Cl)cc2)c2ccc([N+](=O)[O-])cc2[n+]1[O-]	?	-12%	8.2µM*	3.7µM*	-25%	?
Cc1n[nH]c(C)c1S(=O)(=O)N1CCCC(C(=O)NCc2cccs2)C1 (stereo unspecified)	i	0%	4%	-24%	3%	i
Cc1c(C(=O)N2CCC(Cc3ccccc3)CC2)sc2ncnc(NCc3ccccn3)c12	.	.	-29%	?	.	.
O=C1c2ccccc2-c2cccc(C(=O)N3CCCCC3)c21	i	-5%	-9%	-6%	-12%	i
O=C1C2CCCN2C(c2ccc(F)cc2)N1c1ccc(Cl)cc1 (stereo unspecified)	?	-20%	-16%	6%	-13%	?
CCn1cc(Cl)c(C(=O)N2N=C3/C(=C/c4cccs4)CCCC3C2c2cccs2)n1 (stereo unspecified)	?	-29%	?	18µM*	?	21µM*
O=C(O)CCC(=O)Nc1ccc(C(=O)N2CCCCC2)cc1	i	2%[9.24 µM]	-10%	-11%	8%	i
CN1CCN(Cc2nc3ccccc3c(=O)n2Cc2nc(-c3ccc([N+](=O)[O-])cc3)cs2)CC1	?	21µM*	5.8µM*	18µM*	21µM*	?
